Compound activity deposited in PubChem BioAssay by Broad Institute.
Many of the other results were omitted from the sample, so hits are more common in it than they were.
IDE exosite inh – displaces the probe from the exo-site of human IDE; P14735; purified IDE, FL-6b probe fluorescence polarization; active compounds read low; z-score at 20 µM; 6.3% of 17,000 active; AID 1259349;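 active = z-score of -3 or lower, meaning strong loss of probe binding signal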;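 note: His-tagged human IDE residues 42-1019 made in E. coli with 30 nM FL-6b probe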
* marks the source's active call; other numbers are inactive results.

SMILES	IDE exosite inh
Cc1ccccc1-c1ccc([C@@H]2[C@H]3CN(C(=O)c4ccncc4)CC(=O)N3[C@H]2CO)cc1	-14*
Cc1ccc(-c2ccc([C@H]3[C@@H](CO)N4C(=O)CN(C(=O)c5ccncc5)C[C@@H]34)cc2)cc1	0.26
COc1ccccc1-c1ccc(C2[C@H]3CNC[C@@H]2N3S(=O)(=O)c2ccccc2C)cc1 (some centres not stated)	4.7
Cc1ccc(-c2ccc([C@H]3[C@@H](CO)N4C(=O)CN(C(=O)c5ccc(F)cc5)C[C@@H]34)cc2)cc1	2.8
O=C(CN1CCOCC1)N1CC(=O)N2[C@@H](CO)[C@H](c3ccc(-c4ccccc4)cc3)[C@@H]2C1	1.5
CCN1CC(=O)N2[C@H](CO)[C@H](c3ccc(-c4ccccc4F)cc3)[C@@H]2C1	-0.055
C[C@H]1CC=CC[C@H](c2ccc3c(c2)OCO3)NC(=O)[C@H](C)N(C)C(=O)c2ccccc2O1 (mixture of isomers)	-1.8
O=C(C1CCOCC1)N1CC(=O)N2[C@H](C1)[C@H](c1ccc(/C=C/c3ccccc3)cc1)[C@@H]2CO	-3.3*
Cc1ccc(S(=O)(=O)N[C@H]2C=C[C@H](CC(=O)NCc3ccc(Cl)c(Cl)c3)O[C@@H]2CO)cc1	0.99
COc1cccc(-c2ccc([C@H]3[C@@H](CO)N4CCCCN(S(=O)(=O)c5cn(C)cn5)C[C@@H]34)cc2)c1	0.93
CC(C)C#Cc1ccc([C@@H]2[C@H](C#N)N(C(=O)C3CC3)[C@H]2CO)cc1	3.1
O=C(CC1CC1)N1CC(=O)N2[C@H](C1)[C@@H](c1ccc(C#Cc3ccc(F)cc3)cc1)[C@@H]2CO	0.15
O=C(Nc1ccccc1)N1CC(=O)N2[C@H](CO)[C@@H](c3ccc(C#Cc4cccnc4)cc3)[C@@H]2C1	3.7
COc1cc(CN2[C@@H]3CNC[C@H]2C3c2ccc(-c3ccccc3)cc2)cc(OC)c1 (some centres not stated)	-2.4
O=C(C[C@H]1CC[C@H]2[C@@H](COC[C@@H](O)CN2C(=O)c2ccccc2F)O1)NCc1ccc(Cl)c(Cl)c1	-1.5
C[C@@H]1CC=CC[C@H](c2ccccc2)NC(=O)[C@H](C)N(C)C(=O)c2ccccc2O1 (mixture of isomers)	0.44
N#C[C@H]1[C@@H](c2ccccc2-c2ccccc2)[C@H](CO)N1C(=O)Cc1cccnc1	2.8
O=C(C1CCC1)N1CC(=O)N2[C@H](CO)[C@@H](c3ccc(C#Cc4cccc(F)c4)cc3)[C@H]2C1	-6.9*
COCC(=O)Nc1ccc2c(c1)[C@@H]1C[C@@H](CC(=O)N3CCOCC3)O[C@H](CO)[C@@H]1O2	0.3
COc1cccc(-c2ccccc2[C@@H]2[C@H](C#N)N(C(=O)Cc3ccccc3)[C@H]2CO)c1	0.95
Cc1ccccc1-c1ccc([C@@H]2[C@H]3CN(C(=O)Nc4ccccc4)CCCCN3[C@H]2CO)cc1	0.79
O=C(CC1CC1)N1CC(=O)N2[C@H](C1)[C@H](c1ccc(-c3cccnc3)cc1)[C@@H]2CO	0.43
Cc1ccccc1-c1ccc([C@H]2[C@H](CO)N3C(=O)CN(C(=O)Cc4ccccn4)C[C@@H]23)cc1	-14*
O=C(C1CCOCC1)N1CC(=O)N2[C@H](CO)[C@@H](c3ccc(Br)cc3)[C@H]2C1	0.54
N#C[C@@H]1[C@@H](c2ccc(-c3ccccc3F)cc2)[C@H](CO)N1C(=O)C1CCC1	2.1
SMILES	IDE exosite inh
COCC(=O)N1CCCCN2[C@@H](CO)[C@H](c3ccc(-c4ccc(F)cc4)cc3)[C@@H]2C1	2.1
CCC(=O)N1CC(=O)N2[C@H](CO)[C@@H](c3ccc(-c4ccccc4F)cc3)[C@H]2C1	0.87
COCC#Cc1ccc([C@@H]2[C@@H](CO)N3C(=O)CN(C(=O)C4CCOCC4)C[C@H]23)cc1	0.85
CCCC(=O)Nc1ccc2c(c1)OC[C@@H](C)N(CC1CCOCC1)C[C@@H](C)[C@@H](OC)CN(C)C2=O	1.6
O=C(C1CCOCC1)N1CC(=O)N2[C@H](C1)[C@H](c1ccc(C#Cc3cccc(F)c3)cc1)[C@@H]2CO	-8.4*
CC=Cc1ccc2n(c1=O)C[C@H]1[C@H](CO)[C@@H](C(=O)NCc3cccc(OC)c3)N[C@@H]21 (mixture of isomers)	0.2
O=C(Nc1ccc(F)cc1)N1CC(=O)N2[C@H](CO)[C@@H](c3ccc(-c4ccccc4)cc3)[C@@H]2C1	-4.8*
O=C(NC1CCCCC1)N1CC(=O)N2[C@H](CO)[C@@H](c3ccc(-c4ccccc4)cc3)[C@H]2C1	-5.2*
CCCN1C[C@@H](C)[C@@H](OC)CN(C)C(=O)c2ccc(NS(=O)(=O)c3cn(C)cn3)cc2OC[C@H]1C	-0.58
N#C[C@@H]1[C@H](c2ccc(-c3ccccc3F)cc2)[C@H](CO)N1C(=O)C1CCC1	0.44
COCC(=O)N1CC(=O)N2[C@@H](CO)[C@@H](c3ccc(-c4ccccc4F)cc3)[C@@H]2C1	-1.1
C/C=C/c1ccc([C@H]2[C@@H](CO)N3CCCCN(C(=O)Nc4cc(F)ccc4F)C[C@@H]23)cc1	3.5
CCC(=O)N1CC[C@@H]2[C@@H](CO)Nc3ccc(C#Cc4ccccc4F)cc3[C@@H]21	0.85
O=C(NC1CCCCC1)N1CC(=O)N2[C@H](C1)[C@H](c1ccc(-c3cccc(F)c3)cc1)[C@@H]2CO	-6.3*
COCC(=O)N1CC(=O)N2[C@H](C1)[C@H](c1ccc(-c3ccccc3F)cc1)[C@@H]2CO	0.35
CCS(=O)(=O)N1CC2(CN(CC3CCOCC3)[C@@H](CO)c3c2c2ccc(OC)cc2n3C)C1	-2.1
O=C(c1ccncc1)N1CC(=O)N2[C@H](C1)[C@@H](c1ccc(-c3cccnc3)cc1)[C@@H]2CO	-3.2*
CN1c2ccc(Br)cc2[C@H]2[C@H](CCN2S(=O)(=O)c2ccccc2F)[C@H]1CO	2.3
